The record followed here is PubChem BioAssay (NCATS).

Records with an inconclusive call do not appear. Calls of active or inactive are those of the source. Unless noted, calls come from the whole dose curve; as a rule, active = well fitted curve in either direction with a large enough effect (not every such curve was filed as active); inconclusive = small, poorly fitted or top-dose-only effect, or another doubt; inactive = flat fitted curve, though single readings scatter.

For test [1], the target named is Lysosomal acid glucosylceramidase (Homo sapiens) (UniProt P04062). Kind of test: Glucocerebrosidase-p2 (AID 348; in the data active = potency below about 10 µM; note: potency is the fitted concentration of half-maximal effect). The conditions noted are these: purified GBA, blue fluorogenic substrate, 40 min. In outline:
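Normal human glucocerebrosidase (0.2 nM) with blue fluorogenic substrate (80 uM final) in citrate/phosphate pH 5.9 with 10mM sodium taurocholate, 0.01% tween-20; 40 min RT, NaOH/glycine stop; fluorescence Ex 365/Em 440; AC50 from a titration from 0.6 nM upwards.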

A short description of test [2]: AP1 Signaling Pathway (AID 357). Note: % is set by controls: 0 for no effect and ±100 for the full control effect. To be noted: ME-180 AP-1-bla reporter, EGF-induced, beta-lactamase ratio, 5 h; at 7.69 µM (top of the series) unless noted. In outline: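 ME-180 cells with beta-lactamase reporter under AP-1 response element, stimulated with EC50 EGF; compounds tested in titration series, 5 h at 37 °C. CCF4 substrate added 2.5 h at room temperature; 460/530 nm emission ratio gave %activity and AC50.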

Test [3] concerns the target Cytochrome P450 1A2 (Homo sapiens) (UniProt P05177). Kind of test: p450-cyp1a2 (AID 410; calls by dose curve; note: potency is the fitted concentration of half-maximal effect). To be noted: recombinant CYP1A2, luciferin-ME demethylation, luminescence; series mostly up to 57 µM. The procedure, abridged:
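20nM CYP1A2, 100uM Luciferin-ME (=Km), 100mM KPO4; cpd 10 min RT; +NADPH regen, 60 min RT; stop/detect 20 min; luminescence. Normalized to furafylline 57 uM = full inhibition.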

Test [4] in a line: NFAT Signaling Pathway (AID 444).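 Note: carbachol stimulus at about its EC50 of 1 µM final; % is set by controls: 0 for no effect and ±100 for the full control effect.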 To be noted: Jurkat NFAT-bla M1, carbachol, beta-lactamase ratio, 5 h; at 7.69 µM (top of the series) unless noted. The procedure, abridged:
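Jurkat cells with NFAT-driven β-lactamase reporter and co-expressed M1 receptor, stimulated with carbachol (final 1 uM, ~EC50), compound titration, 5 h at 37 °C. CCF4 loaded 1 h at RT; 460/530 nm ratio gave %activity and AC50.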

Test [5] is described as follows: Stat Signaling Pathway (AID 446).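 Note: ME-180 cervical cancer cells given 40 pM IL-6 alongside compound; SIE-controlled beta-lactamase reporter measured as 460/530 nm FRET emission ratio; % is set by controls: 0 for no effect and ±100 for the full control effect.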 The conditions noted are these: ME-180 (cervical carcinoma) SIE beta-lactamase reporter, IL-6 stimulated, 5 h; at 7.69 µM (top of the series) unless noted. In outline:
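Normalization used AC90 stimulation (300 pM IL-6) and AC90 inhibition (125 nM pan-JAK inhibitor at 40 pM IL-6). The underlying signal is SIE-driven beta-lactamase in ME-180 cells after 5 h IL-6 exposure with compound.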

Test [6] deals with Glucocorticoid receptor (Homo sapiens) (UniProt P04150). Kind of test: GR-GFP Redistribution (AID 450;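 active = compounds whose dose series gives a full or clear partial fitted curve of increased nuclear translocation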; note: potency is the fitted concentration of half-maximal effect). The conditions noted are these: U2OS GR-GFP nuclear translocation, laser cytometry, 2 h.
Glucocorticoid receptor (Homo sapiens), sequence (P04150 whole entry, looked up): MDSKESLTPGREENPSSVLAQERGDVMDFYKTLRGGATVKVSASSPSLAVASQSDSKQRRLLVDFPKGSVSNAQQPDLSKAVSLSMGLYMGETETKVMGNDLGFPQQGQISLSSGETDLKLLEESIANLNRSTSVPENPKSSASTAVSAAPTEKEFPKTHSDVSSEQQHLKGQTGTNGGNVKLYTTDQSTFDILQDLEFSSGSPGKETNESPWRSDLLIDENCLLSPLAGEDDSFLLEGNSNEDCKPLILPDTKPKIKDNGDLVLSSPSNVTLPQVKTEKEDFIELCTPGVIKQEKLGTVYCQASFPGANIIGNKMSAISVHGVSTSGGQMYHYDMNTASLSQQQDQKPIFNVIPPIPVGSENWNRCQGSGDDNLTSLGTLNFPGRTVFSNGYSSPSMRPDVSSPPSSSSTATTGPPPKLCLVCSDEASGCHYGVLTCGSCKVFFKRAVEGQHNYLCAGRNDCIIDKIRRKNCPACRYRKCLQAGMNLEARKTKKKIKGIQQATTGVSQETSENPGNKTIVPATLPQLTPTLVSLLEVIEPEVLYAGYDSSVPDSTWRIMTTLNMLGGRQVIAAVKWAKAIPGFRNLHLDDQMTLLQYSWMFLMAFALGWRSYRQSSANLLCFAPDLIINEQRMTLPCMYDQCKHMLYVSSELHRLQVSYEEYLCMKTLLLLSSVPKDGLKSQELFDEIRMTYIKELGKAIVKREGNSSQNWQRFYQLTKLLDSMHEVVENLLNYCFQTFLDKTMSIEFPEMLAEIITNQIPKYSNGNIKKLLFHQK
For test [7] the target is unchanged. Kind of test: GR-EFC Redistribution (AID 451; calls by dose curve; note: potency is the fitted concentration of half-maximal effect). To be noted: CHO-K1 GR-EFC translocation, beta-gal luminescence, 2 h. In outline:
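CHO-K1 cells expressing nuclear EA and GR-ED fragments of b-gal; compounds titrated up to 46 uM final, 2 h at 37 C. GR nuclear translocation read as complemented b-gal luminescence after 1 h RT detection.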

The target of test [8] is Mitogen-activated protein kinase 10 (Mus musculus) (UniProt Q61831). Kind of test: JNK3 AlphaScreen Assay (AID 530).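 Note: kinase came from lysate of stimulated human HepG2 cells; signal reports phosphorylation of biotinylated GST-cJun 1-79 at Ser73 with 10 µM ATP; % is set by controls: 0 for no effect and ±100 for the full control effect.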 To be noted: JNK3 lysate, c-Jun phosphorylation; series mostly up to 57.1 µM. The procedure, abridged: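 HepG2 lysate (IL-1b/TNFa pre-activated) + biotin-GST-cJun 1-79 + anti-pSer73 cJun; cpd titration, 15 min RT; ATP 10 uM start; Tris pH 7.6, MgCl2, DTT, vanadate; beads in EDTA buffer; AlphaScreen.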
On the technique in general: Alpha assays give light when donor and acceptor beads are brought close together.

For test [9], the target named is 3',5'-cyclic-AMP phosphodiesterase 4B (Homo sapiens) (UniProt Q07343). Kind of test: qHTS Assay for Inhibitors of PDE-IV (AID 607; active = well fitted activation curve with a large enough effect in the main read-out, with a control signal flat, not every such curve was filed as active; note: % of control where 0% means no effect). The conditions noted are these: HEK293 ACTOne CNG channel cells, membrane potential fluorescence; series mostly up to 22.9 µM. In outline: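 HEK293 ACTOne cells with CNG channel (1000/well), endogenous PDE4; membrane potential dye, compounds up to 22.9 uM final. Fluorescence Ex 535/Em 590; RO 20-1724 (100 uM final) as reference.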
3',5'-cyclic-AMP phosphodiesterase 4B (Homo sapiens), sequence (Q07343 whole entry, looked up): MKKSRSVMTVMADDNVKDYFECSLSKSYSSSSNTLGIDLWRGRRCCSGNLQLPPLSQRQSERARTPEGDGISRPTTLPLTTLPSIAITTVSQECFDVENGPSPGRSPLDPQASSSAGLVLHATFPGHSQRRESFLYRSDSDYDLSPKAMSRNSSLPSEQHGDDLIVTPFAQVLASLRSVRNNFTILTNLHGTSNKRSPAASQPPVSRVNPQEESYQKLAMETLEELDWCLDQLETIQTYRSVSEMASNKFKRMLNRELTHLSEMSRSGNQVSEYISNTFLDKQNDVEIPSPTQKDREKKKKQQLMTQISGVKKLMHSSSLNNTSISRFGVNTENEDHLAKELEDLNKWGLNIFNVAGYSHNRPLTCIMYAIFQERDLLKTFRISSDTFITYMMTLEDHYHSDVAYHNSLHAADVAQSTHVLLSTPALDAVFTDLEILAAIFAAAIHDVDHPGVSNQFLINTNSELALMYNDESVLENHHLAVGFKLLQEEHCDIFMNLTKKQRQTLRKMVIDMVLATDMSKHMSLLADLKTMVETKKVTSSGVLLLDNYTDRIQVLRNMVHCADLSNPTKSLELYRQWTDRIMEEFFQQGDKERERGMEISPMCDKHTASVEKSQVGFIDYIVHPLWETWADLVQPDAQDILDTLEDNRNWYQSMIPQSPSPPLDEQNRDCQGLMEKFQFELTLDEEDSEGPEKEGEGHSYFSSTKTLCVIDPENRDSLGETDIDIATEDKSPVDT
Background: In qHTS, concentration-response curves come from the screen itself.

The target of test [10] is Cytochrome P450 3A4 (Homo sapiens) (UniProt P08684). Kind of test: qHTS Assay for Activators of Cytochrome P450 3A4 (AID 885; active = well fitted curve in the direction sought with a large enough effect; an effect the other way counts as inactive or inconclusive; note: nearly all actives have a fitted effect of over 65% in size). To be noted: recombinant CYP3A4, Luciferin-PPXE luminescence, 60 min; series mostly up to 57.1 µM. The procedure, abridged: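 Human CYP3A4 dealkylates Luciferin-PPXE to luciferin, which luciferase detection converts to light. Substrate was at its KM (25uM), buffer 200mM KPO4, reaction 60 min at RT.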
Cytochrome P450 3A4 (Homo sapiens), sequence (P08684 whole entry, looked up): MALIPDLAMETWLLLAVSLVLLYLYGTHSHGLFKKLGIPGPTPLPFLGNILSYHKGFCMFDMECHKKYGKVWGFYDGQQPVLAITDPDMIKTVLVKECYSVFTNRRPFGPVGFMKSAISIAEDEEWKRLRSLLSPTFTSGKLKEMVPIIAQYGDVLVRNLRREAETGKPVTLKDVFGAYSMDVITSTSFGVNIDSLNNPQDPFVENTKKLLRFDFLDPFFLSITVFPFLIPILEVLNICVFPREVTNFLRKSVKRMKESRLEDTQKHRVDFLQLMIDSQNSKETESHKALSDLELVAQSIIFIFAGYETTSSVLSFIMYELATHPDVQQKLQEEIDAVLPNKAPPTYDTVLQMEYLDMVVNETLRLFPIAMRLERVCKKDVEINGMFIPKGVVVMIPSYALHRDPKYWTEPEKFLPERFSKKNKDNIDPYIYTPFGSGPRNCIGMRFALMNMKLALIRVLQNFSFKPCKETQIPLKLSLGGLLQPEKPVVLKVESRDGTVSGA

Test [11] can be described thus: qHTS Assay for Lipid Storage Modulators (AID 1519; calls by dose curve). To be noted: Drosophila S3 cells, BODIPY lipid droplet/cell ratio, laser cytometry, cells loaded with oleic acid; for activity change, negative = inhibition: at 57.5 µM (top of the series). The procedure, abridged: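 Cells seeded at 5,000 per well were treated with compounds over a concentration series and loaded with oleic acid (400 uM, as added). Lipid droplet fluorescence (488 nm excitation, 500-530 nm channel) was read by laser-scanning cytometry and normalized to 20 uM Triacsin C.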

Test [12] can be described thus: Primary qHTS for small molecule stabilizers of the endoplasmic reticulum resident proteome: Secreted ER Calcium Modulated Protein (SERCaMP) assay (AID 1508630; active = well fitted curve in the direction sought with a large enough effect; an effect the other way counts as inactive or inconclusive; note: % is set by controls: 0 for no effect and ±100 for the full control effect). The conditions noted are these: SH-SY5Y GLuc-SERCaMP (Gaussia luciferase released on ER calcium loss) secretion, thapsigargin, luminescence; series mostly up to 38.4 µM. The procedure, abridged: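 The SH-SY5Y reporter protocol was run at 3 concentrations up to 38.3 uM (primary) or 11 concentrations (follow-up): 16 h compound, 100 nM thapsigargin for 4 h, then extracellular luciferase luminescence.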

A short description of test [13]: Confirmation and Secondary Assay for Modulators of Hemoglobin Beta Chain Splicing at IVS2 654 locus (AID 910; active = well fitted curve in the direction sought with a large enough effect; an effect the other way counts as inactive or inconclusive;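 note: HeLa cells stably carrying EGFP split by mutant beta-globin IVS2-654 intron; % of control where 0% means no effect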). The conditions noted are these: HeLa EGFP-654 splicing reporter, GFP fluorescence, 48 h; series mostly up to 38.3 µM. The procedure, abridged:
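HeLa cells stably expressing EGFP interrupted by β-globin IVS2-654 intron, seeded overnight in Opti-MEM/2% FCS, then treated 2 days at 37 °C. Restored splicing read as total peak GFP intensity per well by laser scanning cytometry (488 nm excitation, 500–520 nm emission); 500 nM antisense PNA as control.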

Test [14] in a line: Confirmation and Secondary Assay for Modulators of Hemoglobin Beta Chain Splicing at IVS2 705 locus (AID 930; active = well fitted curve in the direction sought with a large enough effect; an effect the other way counts as inactive or inconclusive;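 note: HeLa cells stably expressing the EGFP-705 splicing reporter; % of control where 0% means no effect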). The conditions noted are these: HeLa EGFP-705 splicing reporter, GFP fluorescence, 48 h; series mostly up to 38.3 µM. The procedure, abridged: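 Splice-correction reporter: EGFP cDNA split by beta-globin intron 2 bearing the 705 mutation, stably in HeLa. Compound incubation 2 days, 37C; fluorescent objects 5-250 µm summed per well.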

The target of test [15] is Ubiquitin carboxyl-terminal hydrolase 1 (Homo sapiens) (UniProt O94782). Kind of test: Inhibitors of USP1/UAF1: Pilot qHTS (AID 504865; active = well fitted curve in the direction sought with a large enough effect; an effect the other way counts as inactive or inconclusive;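 note: rhodamine fluorescence freed from ubiquitin-rhodamine substrate followed over time; top concentration of the series differs between compounds; % is set by controls: 0 for no effect and ±100 for the full control effect; nearly all actives have a fitted effect of over 35% in size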). To be noted: purified USP1/UAF1, Ub-rhodamine cleavage fluorescence; series mostly up to 54.9 µM. The procedure, abridged:
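In 50mM HEPES pH 7.8 containing 0.5mM EDTA, 1mM TCEP, 0.1 mg/ml BSA and 0.01% Tween-20, 1nM USP1/UAF1 is exposed to compound for 15 min, then Ub-Rho (150nM final) is added and fluorescence is read over time.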

The target in test [16] is Cytochrome P450 2C19 (Homo sapiens) (UniProt P33261). Put plainly: qHTS Assay for Inhibitors and Substrates of Cytochrome P450 2C19 (AID 899; active = well fitted curve in the direction sought with a large enough effect; an effect the other way counts as inactive or inconclusive; note: potency is the fitted concentration of half-maximal effect; nearly all actives have a fitted effect of over 60% in size). The conditions noted are these: recombinant CYP2C19, luciferin-H EGE luminescence; series mostly up to 57.1 µM. The procedure, abridged: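 5 nM human CYP2C19 with 10uM Luciferin-H EGE (at KM) in 50mM KPO4, compound preincubated 10 min at 37C, then NADPH regeneration for 60 min at 37C. Luciferin read by luminescence after detection reagent; normalized to 57uM ketoconazole as full inhibition.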
Cytochrome P450 2C19 (Homo sapiens), sequence (P33261 whole entry, looked up): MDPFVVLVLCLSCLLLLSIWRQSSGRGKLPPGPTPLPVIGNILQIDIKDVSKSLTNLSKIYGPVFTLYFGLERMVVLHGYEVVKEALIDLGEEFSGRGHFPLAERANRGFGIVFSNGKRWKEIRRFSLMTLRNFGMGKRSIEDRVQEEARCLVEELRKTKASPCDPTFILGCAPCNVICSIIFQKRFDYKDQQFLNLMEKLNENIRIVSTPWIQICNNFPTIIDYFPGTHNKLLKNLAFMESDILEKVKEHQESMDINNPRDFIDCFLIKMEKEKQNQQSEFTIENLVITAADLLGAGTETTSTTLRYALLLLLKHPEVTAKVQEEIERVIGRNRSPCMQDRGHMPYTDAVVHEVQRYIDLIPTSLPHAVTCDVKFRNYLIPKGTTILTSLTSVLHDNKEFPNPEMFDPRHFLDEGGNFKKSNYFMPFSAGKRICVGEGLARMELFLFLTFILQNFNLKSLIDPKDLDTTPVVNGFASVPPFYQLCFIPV

[17] abbreviates: measured here: cell count channel max response.
[18] abbreviates: measured here: lipid channel max response.

Lysosomal acid glucosylceramidase (Homo sapiens), sequence (P04062 whole entry, looked up): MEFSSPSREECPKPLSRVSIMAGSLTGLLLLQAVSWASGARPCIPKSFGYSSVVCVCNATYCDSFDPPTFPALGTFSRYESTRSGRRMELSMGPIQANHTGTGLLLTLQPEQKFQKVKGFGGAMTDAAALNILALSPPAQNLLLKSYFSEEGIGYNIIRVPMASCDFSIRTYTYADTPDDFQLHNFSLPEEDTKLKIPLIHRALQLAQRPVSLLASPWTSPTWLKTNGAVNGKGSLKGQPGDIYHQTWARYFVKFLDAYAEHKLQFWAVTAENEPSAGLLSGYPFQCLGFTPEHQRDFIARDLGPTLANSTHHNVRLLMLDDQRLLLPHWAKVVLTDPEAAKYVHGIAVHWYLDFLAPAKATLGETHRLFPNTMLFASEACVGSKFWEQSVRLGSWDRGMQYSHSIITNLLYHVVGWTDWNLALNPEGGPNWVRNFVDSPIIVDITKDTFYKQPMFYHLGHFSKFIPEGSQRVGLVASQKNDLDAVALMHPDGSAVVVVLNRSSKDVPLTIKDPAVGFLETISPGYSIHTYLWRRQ
Cytochrome P450 1A2 (Homo sapiens), sequence (P05177 whole entry, looked up): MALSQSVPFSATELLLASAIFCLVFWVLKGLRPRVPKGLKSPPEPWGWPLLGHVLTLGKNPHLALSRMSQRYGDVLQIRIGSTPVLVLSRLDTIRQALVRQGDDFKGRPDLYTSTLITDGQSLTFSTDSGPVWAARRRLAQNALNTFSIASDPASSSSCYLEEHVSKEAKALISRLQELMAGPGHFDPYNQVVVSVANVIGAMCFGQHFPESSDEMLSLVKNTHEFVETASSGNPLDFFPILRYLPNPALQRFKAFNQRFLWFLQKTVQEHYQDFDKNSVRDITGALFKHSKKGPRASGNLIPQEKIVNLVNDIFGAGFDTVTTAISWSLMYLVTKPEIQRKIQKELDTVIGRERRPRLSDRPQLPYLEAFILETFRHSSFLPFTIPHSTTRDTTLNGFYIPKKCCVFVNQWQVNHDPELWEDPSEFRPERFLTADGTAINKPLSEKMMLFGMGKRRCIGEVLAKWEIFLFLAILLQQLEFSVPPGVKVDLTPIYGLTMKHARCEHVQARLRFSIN
Ubiquitin carboxyl-terminal hydrolase 1 (Homo sapiens), sequence (O94782 whole entry, looked up): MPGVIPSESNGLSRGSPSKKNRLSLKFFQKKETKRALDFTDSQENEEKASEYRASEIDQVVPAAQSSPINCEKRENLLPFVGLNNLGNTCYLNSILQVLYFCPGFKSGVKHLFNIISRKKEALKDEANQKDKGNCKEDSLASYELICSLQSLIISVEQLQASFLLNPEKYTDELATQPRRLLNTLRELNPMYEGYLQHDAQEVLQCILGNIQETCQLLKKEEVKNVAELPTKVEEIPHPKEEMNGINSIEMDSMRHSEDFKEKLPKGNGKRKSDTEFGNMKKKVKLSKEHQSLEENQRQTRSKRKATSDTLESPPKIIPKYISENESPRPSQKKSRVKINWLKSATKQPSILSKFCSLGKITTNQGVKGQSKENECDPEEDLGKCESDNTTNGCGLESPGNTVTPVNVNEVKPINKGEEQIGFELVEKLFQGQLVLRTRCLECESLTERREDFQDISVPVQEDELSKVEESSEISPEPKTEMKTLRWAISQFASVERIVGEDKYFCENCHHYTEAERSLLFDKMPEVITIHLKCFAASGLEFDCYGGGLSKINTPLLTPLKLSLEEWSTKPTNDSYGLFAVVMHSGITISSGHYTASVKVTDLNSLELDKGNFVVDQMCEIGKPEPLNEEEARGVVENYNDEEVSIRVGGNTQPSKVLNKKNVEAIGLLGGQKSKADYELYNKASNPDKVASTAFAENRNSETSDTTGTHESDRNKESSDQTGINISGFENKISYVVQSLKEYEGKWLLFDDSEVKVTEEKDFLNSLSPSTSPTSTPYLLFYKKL

As to `COc1ncc2nc(-c3cc(F)cc(F)c3)c(=O)n(CCC#N)c2n1`, the Potency in test [1] is > 11.4 µM (inactive); in [3], 6.31 µM (active); in [6] it was > 9.22 µM (inactive); in test [7], > 46 µM (inactive). In addition, the activity change, negative = inhibition in [2] was 2.61% (inactive); in test [4], -5.52% (inactive); in test [11] it was 5.74% (inactive). The activity, negative = inhibition in test [5] was -7.47% (inactive). Besides, the call in [8] was inactive. Also, the Potency result in test [9], in test [10] and in [12] was “inactive” each time. Moreover, the max response amounted to 17.3% in test [11] (setting [17]) and 25.6% in test [11] (setting [18]).
Take `O=C(O)C1CCN(c2ncnc3ccc(-c4ccccc4C(F)(F)F)cc23)CC1`: the Potency in test [1] is > 11.4 µM (inactive); in test [6] it was > 46 µM (inactive); in test [7] it was > 46 µM (inactive). In addition, the activity change, negative = inhibition in test [2] was -20.1% (inactive); in test [4] it was 6.97% (inactive); in [11], 4.82% (inactive). Moreover, the Potency entry in test [3], in test [10], in [15] and in [12] was “inactive” in each case. Moreover, the activity, negative = inhibition in test [5] is -9.2% (inactive). Moreover, the molecule was classed as inactive in [8], in [13] and in [14]. The max response in [11] (setting [17]) came out at 14.4%; in test [11] (setting [18]), 20.7%.
In the case of `CN(Cc1ccco1)c1cc(-c2ccccc2Cl)ncn1`, the Potency in test [1] was > 11.4 µM (inactive); in [3], 2.51 µM (active); in test [6] it was > 46 µM (inactive); in [7], > 46 µM (inactive); in test [16], 7.94 µM (active). The values for the activity change, negative = inhibition in [2], in test [4] and in test [11] were -3.34% (inactive), -22.4% (inactive) and 6.03% (inactive), respectively. Besides, in [5], the activity, negative = inhibition is 5.83% (inactive). Besides, the result in test [8], in test [13] and in test [14] was inactive. Besides, the Potency result in test [9], in test [15] and in [12] was “inactive” throughout. Moreover, the values for the max response in test [11] (setting [17]) and in [11] (setting [18]) were -2.55% and 5.54%, respectively.
In the case of `CN1CC[C@@]2(CCCN(C(=O)c3cccc(F)c3)C2)C1`, the Potency was > 11.4 µM (inactive) in [1] and > 46 µM (inactive) in [7]. Also, the activity change, negative = inhibition in [2] was -5.96% (inactive); in test [4], -2.53% (inactive); in test [11], 3.45% (inactive). The Potency result in [3] and in test [12] was “inactive” in each case. Moreover, the activity, negative = inhibition in test [5] was -8.35% (inactive). Besides, in test [8], the molecule was classed as inactive. Moreover, the max response amounted to 3.46% in [11] (setting [17]) and 12.3% in test [11] (setting [18]).
Consider `COc1ncc2ncc(=O)n(Cc3cccs3)c2n1`, for which the Potency is > 11.4 µM (inactive) in [1], 10 µM (active) in test [3], > 9.22 µM (inactive) in test [6] and > 46 µM (inactive) in test [7]. The activity change, negative = inhibition in test [2] was 1.19% (inactive); in [4] it was -2.85% (inactive); in [11] it was 4.1% (inactive). Moreover, the activity, negative = inhibition in test [5] is -3.48% (inactive). The call in test [8] was inactive. The Potency result in [10] and in [12] was “inactive” throughout. Also, the max response came to 9.65% in [11] (setting [17]) and 19.6% in [11] (setting [18]).
Take `Cc1cccc(CNc2ncncc2-c2cccc(C#N)c2)c1`: the Potency in test [1] was > 11.4 µM (inactive); in test [3], 2.51 µM (active); in test [6] it was > 46 µM (inactive); in [7], > 46 µM (inactive); in [16] it was 3.98 µM (active). Also, the activity change, negative = inhibition in test [2] is 0.377% (inactive); in test [4] it was -8.33% (inactive); in test [11] it was 4.89% (inactive). In addition, the activity, negative = inhibition in [5] is 14.8% (inactive). Besides, the outcome in test [8], in [13] and in [14] was inactive. Further, the Potency entry in test [9], in [10] and in test [12] was “inactive” each time. In addition, the max response in test [11] (setting [17]) worked out at 9.06%; in [11] (setting [18]), 15.9%.
